Screening results (PubChem)
RGS4-Gao reg = modulators of RGS4 binding to Galphao, primary screen, biochemical, multiplexed bead flow cytometry; Guanine nucleotide-binding protein G(o) subunit alpha (Homo sapiens), P09471; actives lie on both sides; binding response (% of control), % at 10 µM; 220,000 compounds, 0.33% hits; in the data active = binding response below about 49% or above about 150%; inactive = in between;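 also: fluorescent Galphao activated with aluminum fluoride binding bead-coupled RGS4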
Target sequence (P09471 whole entry, looked up): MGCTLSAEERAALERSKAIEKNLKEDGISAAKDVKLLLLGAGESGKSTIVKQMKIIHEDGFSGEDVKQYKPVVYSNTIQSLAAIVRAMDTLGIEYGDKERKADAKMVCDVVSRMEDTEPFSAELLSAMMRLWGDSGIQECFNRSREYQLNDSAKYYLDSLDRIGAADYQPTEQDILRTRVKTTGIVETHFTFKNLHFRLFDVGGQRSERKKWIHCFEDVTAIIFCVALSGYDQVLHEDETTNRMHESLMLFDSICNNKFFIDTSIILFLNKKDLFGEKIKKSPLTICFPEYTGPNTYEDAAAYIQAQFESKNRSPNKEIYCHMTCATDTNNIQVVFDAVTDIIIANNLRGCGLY
RGS16-Gao HTS = modulators of RGS16 binding to Galphao, primary screen, biochemical, human proteins, multiplexed bead flow cytometry; Regulator of G-protein signaling 16 (Homo sapiens) + Guanine nucleotide-binding protein …; bead-based flow cytometry RGS16-Galphao binding, fluorescence; actives lie on both sides; binding response (% of control), % at 10 µM; 220,000 compounds, 0.38% hits;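 also: Galphao activated by GDP with aluminum fluoride before binding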
RGS8-Gao = RGS8-Galphao binding modulators, primary screen, biochemical, multiplexed bead flow cytometry; Guanine nucleotide-binding protein G(o) subunit alpha (Homo sapiens), P09471; actives lie on both sides; response (percent of control binding), % at 10 µM; 220,000 compounds, 0.34% hits; AID 1423, 2008; in the data active = response below about 60% or above about 140%; inactive = in between;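 also: Galphao activated as the GDP aluminium fluoride complex binding bead-coupled RGS8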
RGS7-Gao = RGS7-Galphao binding modulators, primary screen, biochemical, multiplexed bead flow cytometry; Guanine nucleotide-binding protein G(o) subunit alpha (Homo sapiens), P09471; actives lie on both sides; binding response (% of control), % at 10 µM; 220,000 compounds, 0.35% hits; AID 1439, 2008; in the data active = binding response below about 49% or above about 150%; inconclusive = no clear call, values can overlap the other calls; inactive = in between;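 also: fluorescent Galphao held in activated GDP-AlF4 state binding bead-coupled RGS7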
Avidin fluor = green autofluorescence of compounds with avidin beads – biophysical, 488/530 nm, flow cytometry, artefact control, profiling panel. 220,000 compounds, 0.38% hits. AID 1775, 2009. compound fluorescence 488/530 nm; active compounds read high. fluorescence (KMESF) at 10 µM; in the data active = fluorescence above about 47
GSH bead fluor = compound fluorescence on glutathione beads, profiling panel, artefact control, biophysical, 488/530 nm, flow cytometry; GSH beads flow cytometry, compound fluorescence 488/530 nm; active compounds read high; fluorescence (KMESF) at 10 µM; 190,000 compounds, 0.25% hits; in the data active = fluorescence above about 89;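 also: glutathione beads carrying GST-tagged Bcl family fusion proteins plus one bare bead set; values are compound well signal with DMSO vehicle wells as background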
RGS4-Gao HTS = modulators of RGS–Galpha-o binding, primary screen, biochemical, multiplexed beads, flow cytometry, RGS4/7/8/16/19; shares compounds with RGS16-Gao HTS; 1,600 compounds, 99% hits; RGS4–Galpha-o binding response, % at 10 µM; multiplexed bead flow cytometry;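 also: fluorescently labeled Galpha-o bound to GDP with aluminium fluoride binding biotinylated RGS beads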
Target sequence (P09471 whole entry, looked up): as above
Target sequence (P49798 whole entry, looked up): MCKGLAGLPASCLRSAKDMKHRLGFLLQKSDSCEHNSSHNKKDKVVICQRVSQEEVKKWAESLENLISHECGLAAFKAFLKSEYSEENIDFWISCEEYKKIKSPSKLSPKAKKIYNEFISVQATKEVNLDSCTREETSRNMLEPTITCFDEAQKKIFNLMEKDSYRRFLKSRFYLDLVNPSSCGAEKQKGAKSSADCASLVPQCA
Avidin counter = disruption of biotin probe capture by avidin, counter-screen for RGS protein interaction modulators, biochemical, flow cytometry, bead-based | shares compounds with RGS16-Gao HTS | streptavidin beads, fluorescein-biotin binding | inhibition, % at 10 µM | 1,700 tested, under 10 active;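 active = inhibition above 50%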;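 also: median green fluorescence of gated singlet beads compared with DMSO control wells; 0% = DMSO wells and 100% = complete loss of bead fluorescence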
RGS8-Gao single = RGS8-Galphao binding modulators, confirmation, biochemical, multiplexed bead flow cytometry, single concentration. binding response (% of control), % at 10 µM. shares compounds with RGS16-Gao HTS. 1,700 compounds, 3% hits. bead-based flow cytometry RGS8-Galphao binding, fluorescence; actives lie on both sides; in the data active = binding response below about 72% or above about 130%; inactive = in between;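 also: Galphao activated as GDP AlF4 complex before binding bead RGS8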
RGS7-Gao confirm = RGS7-Galphao binding modulators, confirmation, biochemical, multiplexed bead flow cytometry, single concentration. AID 1837, 2009. 1,700 compounds, 7.8% hits. response (percent of control binding), % at 10 µM. bead-based flow cytometry RGS7-Galphao binding; actives lie on both sides. shares compounds with RGS16-Gao HTS; in the data active = response below about 75% or above about 130%; inactive = in between;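 also: fluorescent Galphao activated with GDP and aluminum fluoride binding bead-coupled RGS7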
RGS16-Gao conf = modulators of RGS16-Galphao protein binding, confirmation, biochemical, single concentration, multiplexed bead flow cytometry. bead-based flow cytometry; actives lie on both sides. 1,700 compounds, 4% hits. AID 1838, 2009. shares compounds with RGS16-Gao HTS. response (% of control binding), % at 10 µM; in the data active = response below about 74% or above about 130%; inactive = in between;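 also: Galphao activated as the GDP aluminium fluoride complex binding bead-coupled RGS16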
RGS4-Gao single = modulators of RGS4-Galphao protein binding, confirmation, biochemical, single concentration, multiplexed bead flow cytometry; shares compounds with RGS16-Gao HTS; actives lie on both sides; binding response (% of control), % at 10 µM; 1,700 compounds, 4% hits; in the data active = binding response below about 74% or above about 130%; inactive = in between
RGS19-Gao single = regulators of RGS19-Galphao binding, confirmation, biochemical, single point, multiplexed bead flow cytometry | response (percent of control binding), % at 10 µM | 1,700 compounds, 5% hits | bead-based flow cytometry RGS19-Galphao binding; actives lie on both sides | shares compounds with RGS16-Gao HTS | AID 1841, 2009; in the data active = response below about 50% or above about 160%; inactive = in between;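 also: 100% = no compound control and 0% = blank background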
Starred values were filed as active, the others as inactive; ? = inconclusive; · = no result given; [ ] = another dose, or the depositor's remark. Sampled rows, rich in hits. Any-hit rate of the full collection: about 1.2%. Unless noted, no rule for the calls is given here.

SMILES	RGS4-Gao reg	RGS16-Gao HTS	RGS8-Gao	RGS7-Gao	Avidin fluor	GSH bead fluor	Avidin counter	RGS8-Gao single	RGS7-Gao confirm	RGS16-Gao conf	RGS4-Gao single	RGS19-Gao single	others
CC(=O)Nc1ncc2c(n1)CC(c1ccco1)CC2=O (stereo unspecified)	97.1	98.8	97.6	93.7	14	26	·	·	·	·	·	·
NC(=O)c1ccsc1NC(=O)COC(=O)Cc1cccc2ccccc12	104.9	103.7	99.9	101.5	12	52	·	·	·	·	·	·
COc1cccc(Nc2nnc(SCN3C(=O)c4ccccc4C3=O)s2)c1	122.2	550.8	153.4*[activator]	129.8	12	13	1.0	102.8	100.7	100.3	101.9	106.1	RGS4-Gao HTS=122.2*
NC(=O)CSc1nnc(-c2ccco2)n1N	·	·	·	·	·	38	0.5	101.3	98.4	96.7	97.6	101.5
CC(=O)Nc1nc2c(C)c(Cl)ccc2s1	96.4	99.2	82.4	?	7	·	1.6	103.8	102.0	110.0	100.9	98.9
CCOC(=O)C(C(=O)OCC)C(Nc1ccccc1)c1ccccc1 (stereo unspecified)	76.9	9.4*	73.1	78.7	6	9	-1.8	98.6	95.0	100.1	97.8	89.8	RGS4-Gao HTS=76.9*
COC(=O)CNC(=O)c1ccc(C)s1	100.0	98.6	96.2	101.5	14	22	·	·	·	·	·	·
Cc1ccc(Nc2nc(CSc3n[nH]c(N)n3)cs2)cc1	93.5	92.4	91.1	?	7	·	·	·	·	·	·	·
Cc1c(N(C(=O)CNC(=O)c2ccccc2)C2(C(=O)NC3CCCCC3)CCCCC2)c(=O)n(-c2ccccc2)n1C	101.5	104.0	100.9	100.7	10	21	·	·	·	·	·	·
CC(=O)Nc1ccccc1NS(=O)(=O)c1ccccc1[N+](=O)[O-]	158.2*[activator]	123.5	99.7	401.2*[activator]	204*	10	3.0	104.2	101.7	99.7	102.6	106.5
O=C(CCCOc1ccc(Cl)cc1Cl)Nc1ncccn1	100.0	104.8	99.6	?	4	·	·	·	·	·	·	·
CN(Cc1cn(C)nc1-c1ccccc1F)CC1CCCCO1 (stereo unspecified)	73.7	78.0	66.7	46.1*	0	14	0.1	101.4	100.0	101.9	102.5	96.6	RGS4-Gao HTS=73.7*
Cc1ccnc(N(C(=O)Nc2ccccc2)C2=NCC(C)(C)S2)c1	98.7	100.9	100.8	?	4	·	·	·	·	·	·	·
O=C(NCCc1ccncc1)Nc1ccccc1Cl	88.4	97.0	95.1	194.5*[activator]	126*	9	-0.4	97.4	89.2	96.8	96.9	85.6	RGS4-Gao HTS=88.4*
CC(C)(C)c1ccccc1NC(=O)c1c(O)c2cccc3c2n(c1=O)CC3	99.6	100.2	100.6	98.8	8	21	·	·	·	·	·	·
O=C1CSC(=S)N1Cc1cccnc1	103.5	100.9	97.4	99.8	8	65	·	·	·	·	·	·
CCOc1ccc(-c2nnc(-c3ccco3)o2)cc1OCC	99.8	97.5	95.9	94.7	34	46	·	·	·	·	·	·
N#Cc1cc(C(=O)c2ccccc2O)cn(-c2nccs2)c1=O	57.0	22.3	58.0*	65.7	5	18	0.8	106.4	104.0	105.2	102.3	114.6	RGS4-Gao HTS=57.0*
COc1ccc(/C=N/OCC(=O)Nc2nc3ccccc3s2)cc1	100.2	101.6	101.7	106.9	10	14	·	·	·	·	·	·
O=C(CN1C(=O)NC2(CCCC2)C1=O)N1CCN(C(=O)c2ccco2)CC1	109.8	104.2	102.2	104.4	31	39	·	·	·	·	·	·
CC(C)(C)c1nnc2sc(SCC(=O)c3ccccc3)nn2c1=O	101.1	100.3	102.3	105.7	14	22	·	·	·	·	·	·
CC1=CC2=NC(=O)/C(=C\c3ccc(-c4ccc(Cl)cc4)o3)C(=N)N2O1	153.2*[activator]	429.0	115.1	167.0*[activator]	208*	9	2.1	102.8	101.2	112.7	95.9	235.8*[activator]
Cc1nc2c(=O)oc3ccccc3c2n1-c1ccccc1	128.3	296.4	140.8*[activator]	120.2	8	22	·	·	·	·	·	·	RGS4-Gao HTS=128.3*
CCOC(=O)CNC(=O)CSc1nnc(SCC(=O)NCC(=O)OCC)s1	102.9	123.3	99.4	114.6	15	10	·	·	·	·	·	·
CC(/C=N/n1c(-c2ccco2)n[nH]c1=S)=C\c1ccco1	73.5	-3.8*	62.5	76.3	2	11	-0.6	95.0	104.0	91.8	96.2	94.3	RGS4-Gao HTS=73.5*
O=[N+]([O-])c1ccc2c(c1)N([O-])C1(CCCCC1)[N+]2=O	90.5	32.2	35.0*	?	4	·	·	·	·	·	·	·	RGS4-Gao HTS=90.5*
CC(C)(C)C1(O)CC(C(F)(F)F)=NN1C(=O)Cc1ccc([N+](=O)[O-])cc1 (stereo unspecified)	99.2	99.1	100.1	96.9	10	12	·	·	·	·	·	·
O=C(Cc1n[nH]c(=O)c2ccccc12)OCC(=O)c1ccc2c(c1)OCCO2	101.6	114.0	104.4	104.9	12	14	·	·	·	·	·	·
Cc1ccc(C)n1-c1cccc(N)c1	49.3*	54.1	81.7	72.8	12	9	-1.0	100.2	99.5	101.2	96.2	110.4
